A short description of assay [1]: qHTS drug screen for cell cycle checkpoint inhibitors in PARPi-resistant BRCA-mutant ovarian cancer cell lines. (AID 1963452; calls by dose curve; further: potency means the concentration at half of the fitted maximal effect). Conditions: PEO1/OlaR viability, CellTiter-Glo luminescence, 96 h; for Z-AUC: stronger effect = lower value. The method in brief:
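PEO1, PEO4 and PEO1/OlaR ovarian cancer cells, 600 per well, exposed 96 h at 37C to a dilution series. Viability read by CellTiter-Glo luminescence, normalized to DMSO and empty wells; activity summarized as Z-AUC.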
For orientation: Quantitative high-throughput screening tests each substance at several concentrations.

Assay [2] is described as follows: qHTS profiling for inhibitors of Plasmodium falciparum proliferation (AID 504749). Further: nearly all actives have a fitted effect of over 60% in size. Further: potency means the concentration at half of the fitted maximal effect.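 On activity, negative = inhibition: 0% = DMSO vehicle and full inhibition = artemisinin control.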 Conditions: P. falciparum in erythrocytes, SYBR Green DNA, 72 h. In short, it runs like this:
(§1)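 Three-day growth assay of blood-stage parasites in erythrocytes (0.3% parasitemia, 2.5% hematocrit) at 37 C, 5% CO2, quantified by SYBR Green DNA staining after overnight detergent lysis.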

Another assay concerns 7G8. The assay is described as above. The note with it: P. falciparum in erythrocytes, SYBR Green DNA, 72 h; series mostly up to 28.7 µM. In short, it runs like this: as §1
Another assay deals with AA1029. The assay is described as above. The note with it: P. falciparum in erythrocytes, SYBR Green DNA, 72 h; series mostly up to 28.7 µM. In short, it runs like this:
as §1

The next assay relates to AS120. Described as above. The note with it: P. falciparum in erythrocytes, SYBR Green DNA, 72 h; series mostly up to 28.7 µM. The method in brief:
as §1

The next assay has as its system ATS189. The description is as above. Conditions: P. falciparum in erythrocytes, SYBR Green DNA, 72 h; series mostly up to 28.7 µM. In short, it runs like this: as §1
Another assay deals with ATS95. Described as above. Conditions: P. falciparum in erythrocytes, SYBR Green DNA, 72 h; series mostly up to 28.7 µM. In short, it runs like this: as §1
The next assay has as its system C2A. Described as above. Conditions: P. falciparum in erythrocytes, SYBR Green DNA, 72 h; series mostly up to 28.7 µM. The method in brief: as §1
Another assay relates to CP185. Described as above. Conditions: P. falciparum in erythrocytes, SYBR Green DNA, 72 h; series mostly up to 28.7 µM. The method in brief:
as §1

A further assay relates to 3D7. Described as above. The note with it: P. falciparum in erythrocytes, SYBR Green DNA, 72 h; series mostly up to 28.7 µM. In short, it runs like this: as §1
Assay [3] can be described thus: qHTS for identification of novel therapeutic agents for treatment of microphthalmiaassociated transcription factor (MiT) renal cell carcinoma (RCC) (AID 1963991). Conditions: CellTiter-Glo, 48 h, stronger effect = lower value. In short, it runs like this:
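Viability of three TFE3-fusion renal carcinoma lines measured by CellTiter-Glo after 48 h treatment with each of 1912 compounds at 11 concentrations. Responses scaled between DMSO (100%) and empty wells (0%) before curve fitting.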

The mark [4] stands for this setting: measured here: PEO1 parental Z-AUC.
The mark [5] stands for this setting: at 28.7 µM (top of the series), parasite line A.
The mark [6] stands for this setting: at 28.7 µM (top of the series), parasite line B.
Where [7] appears, read: at 12.8 µM (top of the series), parasite line A.
Setting [8] is: at 12.8 µM (top of the series), parasite line B.
Where [9] appears, read: TFE3-RCC UOK109 viability, measured here: UOK109 Z-AUC.
The mark [10] stands for this setting: TFE3-RCC viability, measured here: UOK124 Z-AUC.
Where [11] appears, read: TFE3-RCC viability, measured here: UOK145 Z-AUC.

Results filed as inconclusive are left out. Active and inactive are the calls of the source. Unless noted, the call rests on the fitted dose curve; in most records, active means well fitted inhibition curve with a large enough effect; inconclusive means small, poorly fitted or top-dose-only effect; inactive means flat fitted curve, though single readings scatter.

For `CC(=O)Oc1ccccc1C(=O)Nc1ncc([N+](=O)[O-])s1`, the Z-AUC was 0.99 (inactive) in assay [1], 0.864 in [1] (setting [4]) and 0.834 in assay [1] (measured here: PEO4 Z-AUC). In addition, the activity, negative = inhibition in [2] (setting [5]) is 1.42% (inactive); in assay [2] (setting [6]), 8% (inactive). For the same compound, the Potency with 7G8 is 10 µM (active). Besides, the Potency entry in the assay on AA1029, with AS120, in the assay on ATS189, in the assay on ATS95, in the assay with C2A and in the assay with CP185 was “inactive” throughout.

As for `COC(=O)Nc1nc2ccc(C(=O)c3ccccc3)cc2[nH]1`, the Potency in assay [1] is 436 nM (active). Besides, the Z-AUC is -1.51 in assay [1] (setting [4]) and -1.61 in [1] (measured here: PEO4 Z-AUC). Also, the results for the activity, negative = inhibition in assay [2] (setting [7]) and in assay [2] (setting [8]) were 5.97% (inactive) and 9.61% (inactive), respectively. The Potency entry in the assay on 3D7, with 7G8, with AA1029, in the assay on AS120, in the assay on ATS189 and in the assay with ATS95 was “inactive” each time. The Potency entry with C2A and in the assay with CP185 was “inactive” each time.

Consider `CCOC(=O)c1ccc(C#Cc2ccc3c(c2)C(C)(C)CCS3)nc1`, for which the Z-AUC in assay [1] was 1.4 (inactive); in assay [1] (setting [4]), 1.62; in assay [1] (measured here: PEO4 Z-AUC), 1.15. Besides, the z-score in assay [3] (setting [9]) was 0.0377; in [3] (setting [10]) it was 0.696; in assay [3] (setting [11]) it was 0.0993. Besides, the activity, negative = inhibition in assay [2] (setting [6]) was -14.4% (inactive). Further, the Potency entry in the assay on 3D7, in the assay with AA1029, in the assay on AS120 and in the assay with ATS95 was “inactive” throughout. In the assay on 7G8, the Potency is 12.6 µM (active).

For the compound `CC1=CC(=O)c2ccccc2C1=O`, the Z-AUC in [1] was 0.899 (inactive); in assay [1] (setting [4]), 0.394; in assay [1] (measured here: PEO4 Z-AUC), 0.252. The figures for the activity, negative = inhibition in [2] (setting [5]) and in assay [2] (setting [6]) were -6.5% (inactive) and -23% (inactive), respectively. The Potency was 7.08 µM (active) in the assay on 3D7 and 10 µM (active) in the assay on 7G8. Besides, the Potency result in the assay with AA1029, in the assay with AS120, with ATS189, with ATS95 and in the assay with CP185 was “inactive” throughout.

With `CCOC(=O)c1ccc(OC(=O)CCCCCN=C(N)N)cc1`, the results for the Z-AUC in [1], in assay [1] (setting [4]) and in assay [1] (measured here: PEO4 Z-AUC) were 1.08 (inactive), 1.13 and 0.861, respectively. Further, the results for the z-score in assay [3] (setting [9]), in assay [3] (setting [10]) and in assay [3] (setting [11]) were 0.377, 0.137 and -0.125, respectively. The activity, negative = inhibition in [2] (setting [7]) is -3.04% (inactive); in assay [2] (setting [8]), 4.29% (inactive). In the assay on 7G8, the Potency is 3.55 µM (active). Besides, the Potency result with AA1029, with AS120, in the assay with ATS95, with C2A and with CP185 was “inactive” in each case.

For the compound `CCCc1nc(C)c2c(=O)[nH]c(-c3cc(S(=O)(=O)N4CCN(CC)CC4)ccc3OCC)nn12`, the Z-AUC is 1.15 (inactive) in assay [1], 0.477 in assay [1] (setting [4]) and 0.621 in assay [1] (measured here: PEO4 Z-AUC). Also, the activity, negative = inhibition is -13.4% (inactive) in assay [2] (setting [5]) and -10.2% (inactive) in assay [2] (setting [6]). Also, the Potency result with 3D7, in the assay on ATS189, in the assay on ATS95, in the assay on C2A and in the assay with CP185 was “inactive” each time. The Potency in the assay on 7G8 is 7.08 µM (active).

With `CNNCc1ccc(C(=O)NC(C)C)cc1`, the Z-AUC in [1] is 1.13 (inactive); in [1] (setting [4]), 0.747; in assay [1] (measured here: PEO4 Z-AUC), 1.05. Moreover, the activity, negative = inhibition in assay [2] (setting [5]) is 0.0651% (inactive); in assay [2] (setting [6]), -2.63% (inactive). For the same compound, the Potency entry in the assay with 3D7, in the assay with AA1029, in the assay on AS120, in the assay with ATS189, in the assay on ATS95 and with C2A was “inactive” in each case. The Potency result in the assay with CP185 is “inactive”.

As to `CNC1CCCN(c2c(F)cc3c(=O)c(C(=O)O)cn(C4CC4)c3c2OC)C1` (centres undefined), the Z-AUC in assay [1] is 1.39 (inactive); in [1] (setting [4]) it was 1.15; in assay [1] (measured here: PEO4 Z-AUC) it was 1.09. The figures for the activity, negative = inhibition in assay [2] (setting [5]) and in [2] (setting [6]) were 5.3% (inactive) and 5% (inactive), respectively. For the same compound, the Potency entry in the assay with 3D7, in the assay with 7G8, in the assay with AA1029, in the assay on AS120, with ATS189 and in the assay with ATS95 was “inactive” throughout. For the same compound, the Potency result with C2A and in the assay with CP185 was “inactive” throughout.

With `CC[C@H](C)C(=O)O[C@H]1C[C@@H](C)C=C2C=C[C@H](C)[C@H](CC[C@@H]3C[C@@H](O)CC(=O)O3)[C@H]21`, the Z-AUC in [1] is 1 (inactive); in assay [1] (setting [4]) it was 1.47; in [1] (measured here: PEO4 Z-AUC), 1.3. In addition, the activity, negative = inhibition in assay [2] (setting [5]) was -2.1% (inactive); in assay [2] (setting [6]), -31.4% (inactive). Moreover, the Potency entry with 3D7, with 7G8, in the assay with AA1029, in the assay with AS120, in the assay with ATS189 and with ATS95 was “inactive” throughout. For the same compound, the Potency result with C2A and in the assay on CP185 was “inactive” throughout.

For the compound `C[C@@H](NCCCc1cccc(C(F)(F)F)c1)c1cccc2ccccc12`, the Z-AUC in assay [1] was 0.769 (inactive); in assay [1] (setting [4]) it was 0.263; in assay [1] (measured here: PEO4 Z-AUC), 0.404. Moreover, the z-score was found to be 1.16 in assay [3] (setting [9]), 0.808 in assay [3] (setting [10]) and 0.348 in assay [3] (setting [11]). Further, the Potency in [2] (parasite line B) was 5.62 µM (active); in the assay on 3D7, 11.2 µM (active); with 7G8, 1.12 µM (active); with AA1029, 6.31 µM (active); in the assay with AS120, 3.98 µM (active); in the assay on ATS189, 7.08 µM (active). For the same compound, the Potency was 7.08 µM (active) with ATS95, 8.91 µM (active) in the assay with C2A and 11.2 µM (active) in the assay on CP185.

`S=P(N1CC1)(N1CC1)N1CC1`: the values for the Z-AUC in assay [1], in assay [1] (setting [4]) and in assay [1] (measured here: PEO4 Z-AUC) were 0.79 (inactive), 1.48 and 1.59, respectively. The results for the activity, negative = inhibition in assay [2] (setting [5]) and in assay [2] (setting [6]) were -0.685% (inactive) and -0.221% (inactive), respectively. For the same compound, the Potency entry in the assay with 3D7, with 7G8, in the assay on AA1029, in the assay on AS120, with ATS189 and in the assay with ATS95 was “inactive” each time. Further, the Potency entry in the assay on C2A and in the assay on CP185 was “inactive” each time.

With `NC(N)=NC(N)=NCCc1ccccc1`, the Z-AUC in [1] is 1.13 (inactive); in [1] (setting [4]), 0.288; in assay [1] (measured here: PEO4 Z-AUC), 0.483. Also, the activity, negative = inhibition is -25.4% (inactive) in [2] (setting [7]), -8.82% (inactive) in [2] (setting [8]) and -17% (inactive) in [2] (setting [6]). In addition, the Potency result in the assay on 3D7, in the assay on 7G8, in the assay with AA1029, in the assay with AS120, in the assay with ATS189 and in the assay with ATS95 was “inactive” in each case. Moreover, the Potency entry in the assay with C2A and with CP185 was “inactive” each time.

Take `CCOc1cc(N)c(Cl)cc1C(=O)NCC1CN(Cc2ccc(F)cc2)CCO1` (centres undefined): the Z-AUC in assay [1] is 1.79 (inactive); in assay [1] (setting [4]), 1.17; in assay [1] (measured here: PEO4 Z-AUC), 1.21. In addition, the values for the z-score in [3] (setting [9]), in [3] (setting [10]) and in assay [3] (setting [11]) were -0.211, 0.779 and 0.352, respectively. In addition, the Potency was 2.51 µM (active) in assay [2] (parasite line A); 11.2 µM (active) in assay [2] (parasite line B); 11.2 µM (active) in the assay on 7G8; 12.6 µM (active) in the assay with AA1029; 8.91 µM (active) in the assay on AS120; 5.01 µM (active) in the assay with ATS189. The values for the Potency with ATS95, in the assay with C2A and with CP185 were 10 µM (active), 11.2 µM (active) and 10 µM (active), respectively.
